In PubChem BioAssay (NCI) one finds growth data, which are given here for 39 compounds.

This is part of a sample that, as a whole, favours compounds with a hit. Of some 83,000 tested, about 20% had one in any assay.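 Cell lines were cultured in 96-well plates, exposed to a single compound concentration, and assessed for percent growth 48 hours later.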 Activity calls are given as the source filed them. Rule for the calls: active = growth percent below 10; inactive = the rest.

The first test deals with RXF 393 renal. Briefly: NCI-60 one-dose screen, 48 h (100 = growth as untreated, 0 = no growth, -100 = all killed). As to conditions: 10 µM unless noted.
For `CC(=O)O[C@H]1CC[C@]2(C)[C@H]3CC=C4[C@@H]5CC(C)(C)CC[C@]5(C(=O)OCC(COC(=O)C(Cl)Cl)(COC(=O)C(Cl)Cl)NC(=O)C(Cl)Cl)CC[C@@]4(C)[C@]3(C)CC[C@H]2C1(C)C`, the growth is 74.7% (inactive).

`Clc1ccc(Cl)c(N=Cc2ccc3c(c2)OCO3)c1`: the growth was 111% (inactive).

Take `CCN(CC)c1ccc2c(cc1=O)[C@@H](NC(C)=O)CCc1cc(OC)c(OC)c(OC)c1-2`: the growth was 58.8% (inactive).

In the case of `COc1ccc(CNc2c3ccccc3nc3ccc(OC)cc23)cc1`, the growth is -2.57% (active).

As for `NC(=O)c1ccc[n+](Cc2ccccc2)c1`, the growth was 97.6% (inactive).

Turning to `N/N=C(\C(=N\N)c1ccccc1)c1ccccc1`, the growth was 118% (inactive).

For the compound `CC1=C(O)C(=O)CC1`, the growth was 102% (inactive).

On to `CCN(CC)CCCC(C)Nc1ccnc2ccc(Oc3ccccc3)cc12` (stereo not drawn), for which the growth was 24.5% (inactive).

For the compound `COc1cc2ncnc(Nc3ccc(S(=O)(=O)Nc4nccs4)cc3)c2cc1OCCCN1CCOCC1`, the growth was 111% (inactive).

As to `CC(=O)Cc1ccccn1`, the growth is 119% (inactive).

Regarding `CC1OC(n2c3ccccc3c3c4c(c5c6ccccc6[nH]c5c32)C(=O)N(CCN[C@H]2CCC[C@@H]2N)C4=O)CC(O)C1O` (stereo partly drawn), the growth was 63% (inactive).

`O=C(C(=O)N1CCCC1)c1cn(CCCn2cc(C(=O)C(=O)N3CCCC3)c3cc(Br)ccc32)c2ccc(Br)cc12`: the growth is 82.8% (inactive).

For the compound `CCCCCCCOc1cccc(/C=C2\N=C3SCCCN3C2=O)c1`, the growth is 116% (inactive).

With `COc1ccc(NC(=O)c2sc3c(=O)[nH]c(C(F)(F)F)nc3c2C)cc1`, the growth was 117% (inactive).

With `C=C[C@H]1CCC/C=C/[C@@H]2C[C@H](O)C[C@H]2[C@H](O)/C=C/C(=O)O1`, the growth is -15.2% (active).

As to `C=CC(=O)N1CN(C(=O)C=C)CN(C(=O)C=C)C1`, the growth is 10.2% (inactive).

For the compound `CC(C)CCSc1nc(Nc2ccccc2)c(C#N)c(-c2ccc(F)cc2)n1`, the growth is 82% (inactive).

As for `COC(=O)c1ccc2c(c1)nc(-c1cc3ccccc3[nH]c1=O)n2-c1cc(C(C)(C)C)[nH]n1`, the growth is 89.9% (inactive).

`O=C1NN(C(=O)c2ccccc2)C(c2ccc(Cl)c(Cl)c2)=C/C1=C\c1ccccc1[N+](=O)[O-]`: the growth was 7.22% [6.75 µM] (active).

Consider `O=C(CCl)Nc1ccc2c(c1)C(=O)c1ccccc1C2=O`, for which the growth is 39.8% (inactive).

As for `CCOC(=O)C1C(=O)C=C(c2cc(OC)c(OC)c(OC)c2)CC1c1sc(N(C)Cc2ccccc2)nc1Cl` (stereo not drawn), the growth was 81.5% (inactive).

In the case of `N/C(=N\OC(=O)c1ccccc1)C(C(=O)NOC(=O)c1ccccc1)C1CCCCC1` (stereo not drawn), the growth is 82.1% (inactive).

As to `C=C(C)[C@@H]1CC[C@]2(C(=O)O)CC[C@]3(C)[C@H](CC[C@@H]4[C@@]5(C)C[C@@H](CC#Cc6ccc(C(C)=O)s6)[C@H](O)C(C)(C)[C@@H]5CC[C@]43C)[C@@H]12`, the growth was 74.3% (inactive).

On to `CC(C)[C@@H]1C=C2CC[C@H]3[C@](C)(CN)CCC[C@]3(C)[C@H]2CC1`, for which the growth is 87.9% (inactive).

Take `COc1ccc(-c2cc(-c3cn(-c4cccc(Cl)c4)nc3-c3ccc(OC)cc3)[nH]c(=S)n2)cc1`: the growth was 102% (inactive).

For the compound `CCN1CCN(Cc2ccc(NC(=O)Nc3ccc(-n4ccc5c(NC(=O)c6ccccc6)nccc54)cc3)cc2C(F)(F)F)CC1`, the growth was -86.8% (active).

Take `Clc1ccc(C2=NN[C@H](c3cn(-c4ccccc4)nc3-c3ccccc3)C2)cc1`: the growth is 42.6% (inactive).

Consider `CC(C)CC1NC(=O)C(CC(C)C)N(CO)C1=O` (stereo not drawn), for which the growth was 111% (inactive).

For `c1ccc(-c2ccc(-c3ccccc3)[nH]2)cc1`, the growth is 102% (inactive).

Take `C=CCN(CC#N)CC=C`: the growth was 112% (inactive).

Regarding `COc1ccc2c(c1)sc1nc(-c3ccccc3)c(-c3cccc4ccccc34)n12`, the growth is 7.5% (active).

In the case of `CC(C)c1nc2ccccc2n1CC(=O)N/N=C/c1cccc(O)c1`, the growth is 104% (inactive).

As to `CCCCCCCC/C=C\CCCCCCCC(=O)OCCCCCC`, the growth is 104% (inactive).

On to `CCN(CC)c1ccc(/C=N/NC(=O)c2ccc(S(C)(=O)=O)cc2)c(O)c1`, for which the growth is 28.6% (inactive).

On to `CC(=O)CC(c1ccc([N+](=O)[O-])cc1)c1c(O)c2ccccc2oc1=O` (stereo not drawn), for which the growth was 108% (inactive).

Consider `CC1CCCN(CCCCOc2ccc(-c3ccc(C#N)cc3)cc2)C1` (stereo not drawn), for which the growth was 94.6% (inactive).

Take `Cn1c(-c2ccccc2)cc(=O)n1-c1ccccc1`: the growth was 115% (inactive).

Consider `O=C(NCCN1CCCC1)n1cc(-c2ccncc2)c(-c2cc(O)cc(Cl)c2)n1`, for which the growth was 75.5% (inactive).

For the compound `C(=Nc1ccc(-c2ccc(N=Cc3ccccc3)cc2)cc1)c1ccccc1`, the growth is 113% (inactive).

Another test concerns SF-268 CNS. The test is described as above. As to conditions: 10 µM unless noted.
As to `CC(=O)O[C@H]1CC[C@]2(C)[C@H]3CC=C4[C@@H]5CC(C)(C)CC[C@]5(C(=O)OCC(COC(=O)C(Cl)Cl)(COC(=O)C(Cl)Cl)NC(=O)C(Cl)Cl)CC[C@@]4(C)[C@]3(C)CC[C@H]2C1(C)C`, the growth was 56.1% (inactive).

`Clc1ccc(Cl)c(N=Cc2ccc3c(c2)OCO3)c1`: the growth is 105% (inactive).

For `CCN(CC)c1ccc2c(cc1=O)[C@@H](NC(C)=O)CCc1cc(OC)c(OC)c(OC)c1-2`, the growth is 24.4% (inactive).

`COc1ccc(CNc2c3ccccc3nc3ccc(OC)cc23)cc1`: the growth was 40.2% (inactive).

Turning to `NC(=O)c1ccc[n+](Cc2ccccc2)c1`, the growth was 107% (inactive).

For the compound `N/N=C(\C(=N\N)c1ccccc1)c1ccccc1`, the growth is 103% (inactive).

For the compound `CC1=C(O)C(=O)CC1`, the growth was 110% (inactive).

`CCN(CC)CCCC(C)Nc1ccnc2ccc(Oc3ccccc3)cc12` (stereo not drawn): the growth was 66.2% (inactive).

Regarding `COc1cc2ncnc(Nc3ccc(S(=O)(=O)Nc4nccs4)cc3)c2cc1OCCCN1CCOCC1`, the growth is 98.3% (inactive).

Consider `CC(=O)Cc1ccccn1`, for which the growth is 98.7% (inactive).

`CC1OC(n2c3ccccc3c3c4c(c5c6ccccc6[nH]c5c32)C(=O)N(CCN[C@H]2CCC[C@@H]2N)C4=O)CC(O)C1O` (stereo partly drawn): the growth is 33.5% (inactive).

`O=C(C(=O)N1CCCC1)c1cn(CCCn2cc(C(=O)C(=O)N3CCCC3)c3cc(Br)ccc32)c2ccc(Br)cc12`: the growth was 53.7% (inactive).

As to `CCCCCCCOc1cccc(/C=C2\N=C3SCCCN3C2=O)c1`, the growth is 103% (inactive).

For `COc1ccc(NC(=O)c2sc3c(=O)[nH]c(C(F)(F)F)nc3c2C)cc1`, the growth is 108% (inactive).

Regarding `C=C[C@H]1CCC/C=C/[C@@H]2C[C@H](O)C[C@H]2[C@H](O)/C=C/C(=O)O1`, the growth was 7.6% (active).

As for `C=CC(=O)N1CN(C(=O)C=C)CN(C(=O)C=C)C1`, the growth is 85.3% (inactive).

`CC(C)CCSc1nc(Nc2ccccc2)c(C#N)c(-c2ccc(F)cc2)n1`: the growth was 79.1% (inactive).

As for `COC(=O)c1ccc2c(c1)nc(-c1cc3ccccc3[nH]c1=O)n2-c1cc(C(C)(C)C)[nH]n1`, the growth was 72.8% (inactive).

As for `O=C1NN(C(=O)c2ccccc2)C(c2ccc(Cl)c(Cl)c2)=C/C1=C\c1ccccc1[N+](=O)[O-]`, the growth was 49% [6.75 µM] (inactive).

Take `O=C(CCl)Nc1ccc2c(c1)C(=O)c1ccccc1C2=O`: the growth is -20.3% (active).

With `CCOC(=O)C1C(=O)C=C(c2cc(OC)c(OC)c(OC)c2)CC1c1sc(N(C)Cc2ccccc2)nc1Cl` (stereo not drawn), the growth is 73.6% (inactive).

On to `N/C(=N\OC(=O)c1ccccc1)C(C(=O)NOC(=O)c1ccccc1)C1CCCCC1` (stereo not drawn), for which the growth is 31.9% (inactive).

For `C=C(C)[C@@H]1CC[C@]2(C(=O)O)CC[C@]3(C)[C@H](CC[C@@H]4[C@@]5(C)C[C@@H](CC#Cc6ccc(C(C)=O)s6)[C@H](O)C(C)(C)[C@@H]5CC[C@]43C)[C@@H]12`, the growth was 61.6% (inactive).

In the case of `CC(C)[C@@H]1C=C2CC[C@H]3[C@](C)(CN)CCC[C@]3(C)[C@H]2CC1`, the growth is 43.4% (inactive).

For `COc1ccc(-c2cc(-c3cn(-c4cccc(Cl)c4)nc3-c3ccc(OC)cc3)[nH]c(=S)n2)cc1`, the growth is 70.6% (inactive).

As for `CCN1CCN(Cc2ccc(NC(=O)Nc3ccc(-n4ccc5c(NC(=O)c6ccccc6)nccc54)cc3)cc2C(F)(F)F)CC1`, the growth is 41.7% (inactive).

With `Clc1ccc(C2=NN[C@H](c3cn(-c4ccccc4)nc3-c3ccccc3)C2)cc1`, the growth was 74.6% (inactive).

For the compound `CC(C)CC1NC(=O)C(CC(C)C)N(CO)C1=O` (stereo not drawn), the growth was 112% (inactive).

As for `c1ccc(-c2ccc(-c3ccccc3)[nH]2)cc1`, the growth is 98.6% (inactive).

In the case of `C=CCN(CC#N)CC=C`, the growth was 114% (inactive).

Regarding `COc1ccc2c(c1)sc1nc(-c3ccccc3)c(-c3cccc4ccccc34)n12`, the growth was 50.8% (inactive).

`CC(C)c1nc2ccccc2n1CC(=O)N/N=C/c1cccc(O)c1`: the growth was 99.2% (inactive).

Regarding `CCCCCCCC/C=C\CCCCCCCC(=O)OCCCCCC`, the growth was 108% (inactive).

With `CCN(CC)c1ccc(/C=N/NC(=O)c2ccc(S(C)(=O)=O)cc2)c(O)c1`, the growth is 21.8% (inactive).

For `CC(=O)CC(c1ccc([N+](=O)[O-])cc1)c1c(O)c2ccccc2oc1=O` (stereo not drawn), the growth was 99% (inactive).

Consider `CC1CCCN(CCCCOc2ccc(-c3ccc(C#N)cc3)cc2)C1` (stereo not drawn), for which the growth was 92.5% (inactive).

Turning to `Cn1c(-c2ccccc2)cc(=O)n1-c1ccccc1`, the growth is 112% (inactive).

Regarding `O=C(NCCN1CCCC1)n1cc(-c2ccncc2)c(-c2cc(O)cc(Cl)c2)n1`, the growth is 92.6% (inactive).

As to `C(=Nc1ccc(-c2ccc(N=Cc3ccccc3)cc2)cc1)c1ccccc1`, the growth is 105% (inactive).
